Inconclusive results are not listed. Activity calls are given as the source filed them. Calls follow the shape of the dose curve; as a rule, active = well fitted inhibition curve with a large enough effect; inconclusive = small, poorly fitted or top-dose-only effect; inactive = flat fitted curve, though single readings scatter. Peptide text beside a SMILES is read from it.
Experiments:
Assay in all cases: qHTS profiling for inhibitors of Plasmodium falciparum proliferation (AID 504749); also: nearly all actives have a fitted effect of over 60% in size
Details in all cases: P. falciparum in erythrocytes, SYBR Green DNA, 72 h; series mostly up to 28.7 µM
[1] = test system: 3D7
Method in brief: (§1)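 SYBR Green fluorescence (ex 485 nm, em 535 nm) reports parasite DNA after 72 h compound exposure of infected red cells at 0.3% parasitemia, 2.5% hematocrit; signal normalized to 0.29 uM artemisinin and vehicle wells.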

[2] = test system: 7G8
Method in brief: as §1

[3] = test system: AA1029
Method in brief: as §1

[4] = test system: AS120
Method in brief: as §1

[5] = test system: ATS189
Method in brief: as §1

[6] = test system: ATS95
Method in brief: as §1

[7] = test system: C2A
Method in brief: as §1

[8] = test system: CP185
Method in brief: as §1

[9] = test system: CP191
Method in brief: as §1

[10] = test system: CP192
Method in brief: as §1

[11] = test system: CP194
Method in brief: as §1

[12] = test system: CP201
Method in brief: as §1

[13] = test system: CP203
Method in brief: as §1

[14] = test system: CP211
Method in brief: as §1

[15] = test system: CP215
Method in brief: as §1

[16] = test system: CP217
Method in brief: as §1

[17] = test system: CP237
Method in brief: as §1

[18] = test system: CP238
Method in brief: as §1

[19] = test system: CP247
Method in brief: as §1

[20] = test system: CP250
Method in brief: as §1

Measured: Potency
Potency is read from the fitted curve at half-maximal effect.

Nc1ncnc2c1ncn2[C@@H]1O[C@H](COP(=O)(O)OP(=O)(O)OP(=O)(O)O)[C@@H](O)[C@H]1O
inactive: [1] | [2] | [3] | [4] | [5] | [6] | [7] | [8] | [9] | [10] | [11] | [12] | [13] | [14] | [15] | [16] | [17] | [18] | [19] | [20]

CCCCCCCCCCCC[n+]1ccc2ccccc2c1
active: [1] 1120 nM | [2] 316 nM | [3] 1260 nM | [4] 1410 nM | [5] 1000 nM | [6] 2000 nM | [7] 708 nM | [8] 562 nM | [9] 562 nM | [10] 601 nM | [11] 1200 nM | [12] 1690 nM | [13] 849 nM | [14] 675 nM | [15] 1070 nM | [16] 891 nM | [17] 631 nM | [18] 631 nM | [19] 891 nM | [20] 1120 nM

CC1=C(/C=C/C(C)=C/C=C/C(C)=C/C=C/C=C(C)/C=C/C=C(C)/C=C/C2=C(C)CCCC2(C)C)C(C)(C)CCC1
inactive: [1] | [2] | [3] | [4] | [5] | [6] | [7] | [8] | [9] | [10] | [11] | [12] | [13] | [14] | [15] | [16] | [17] | [18] | [19] | [20]

CC(=O)N[C@@H](CC(=O)O)C(=O)N[C@@H](CCC(=O)O)C(=O)O (Ac-Asp-Glu-OH)
inactive: [1] | [2] | [3] | [4] | [5] | [6] | [7] | [8] | [9] | [10] | [11] | [12] | [14] | [15] | [16] | [17] | [18] | [19] | [20]

COC(F)(F)C(Cl)Cl
inactive: [1] | [2] | [3] | [4] | [5] | [6] | [7] | [8] | [9] | [10] | [11] | [12] | [13] | [14] | [15] | [16] | [17] | [18] | [19] | [20]

COc1ccc2c3c1O[C@H]1C[C@@H](O)C=C[C@@]31CCN(C)C2
inactive: [1] | [2] | [3] | [4] | [5] | [6] | [7] | [8] | [9] | [10] | [11] | [12] | [13] | [14] | [15] | [16] | [17] | [18] | [19] | [20]

Cc1cn([C@H]2C[C@H](O)[C@@H](CO)O2)c(=O)[nH]c1=O
inactive: [1] | [2] | [3] | [4] | [5] | [6] | [7] | [8] | [9] | [10] | [11] | [12] | [13] | [14] | [15] | [16] | [17] | [18] | [19] | [20]

CCCCCCCC(=O)O
inactive: [1] | [2] | [3] | [4] | [5] | [6] | [7] | [8] | [9] | [10] | [11] | [12] | [13] | [14] | [15] | [16] | [17] | [18] | [19] | [20]

Oc1cc(O)c2c(c1)OC(c1ccc(O)c(O)c1)C(O)C2 (stereo not drawn)
inactive: [1] | [2] | [3] | [4] | [5] | [6] | [7] | [8] | [9] | [10] | [11] | [12] | [13] | [14] | [15] | [16] | [17] | [18] | [19] | [20]

Nc1c(N=Nc2ccc(-c3ccc(N=Nc4cc(S(=O)(=O)O)c5ccccc5c4N)cc3)cc2)cc(S(=O)(=O)O)c2ccccc12
inactive: [1] | [2] | [3] | [4] | [5] | [6] | [7] | [8] | [9] | [10] | [11] | [12] | [14] | [15] | [16] | [17] | [18] | [19] | [20]

CC(O)CO (stereo not drawn)
inactive: [1] | [2] | [3] | [4] | [5] | [6] | [7] | [8] | [9] | [10] | [11] | [12] | [13] | [14] | [15] | [16] | [17] | [18] | [19] | [20]
